Columns and labels:
Details in all cases: concentration: 1 μM, replicates: in singlicate; n = 1
RIPK1 = test system: RIPK1
RIPK2 = test system: RIPK2
RIPK4 = test system: RIPK4
RIPK5 = test system: RIPK5
ROCK1 = test system: ROCK1
ROCK2 = test system: ROCK2
ROS1 = test system: ROS1
[1] = test system: RPS6KA4(Kin.Dom.1-N-terminal)
[2] = test system: RPS6KA4(Kin.Dom.2-C-terminal)
[3] = test system: RPS6KA5(Kin.Dom.1-N-terminal)
[4] = test system: RPS6KA5(Kin.Dom.2-C-terminal)
[5] = test system: T1, RSK1(Kin.Dom.1-N-terminal)
T1 construct: gene RPS6KA1

[6] = test system: T2, RSK1(Kin.Dom.2-C-terminal)
T2 construct: gene RPS6KA1

[7] = test system: T3, RSK2(Kin.Dom.1-N-terminal)
T3 construct: gene RPS6KA3

[8] = test system: T4, RSK2(Kin.Dom.2-C-terminal)
T4 construct: gene RPS6KA3

[9] = test system: T5, RSK3(Kin.Dom.1-N-terminal)
T5 construct: gene RPS6KA2

[10] = test system: T6, RSK3(Kin.Dom.2-C-terminal)
T6 construct: gene RPS6KA2

[11] = test system: T7, RSK4(Kin.Dom.1-N-terminal)
T7 construct: gene RPS6KA6

[12] = test system: T8, RSK4(Kin.Dom.2-C-terminal)
T8 construct: gene RPS6KA6

S6K1 = test system: S6K1
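Also: KINOMEscan kinase panel screen.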

| Compound | %Inh (RIPK1) | %Inh (RIPK2) | %Inh (RIPK4) | %Inh (RIPK5) | %Inh (ROCK1) | %Inh (ROCK2) | %Inh (ROS1) | %Inh [1] | %Inh [2] | %Inh [3] | %Inh [4] | %Inh [5] | %Inh [6] | %Inh [7] | %Inh [8] | %Inh [9] | %Inh [10] | %Inh [11] | %Inh [12] | %Inh (S6K1) |
| --- | --- | --- | --- | --- | --- | --- | --- | --- | --- | --- | --- | --- | --- | --- | --- | --- | --- | --- | --- | --- |
| COc1cc2ncnc(Nc3ccc(OCc4ccccc4Br)c(Cl)c3)c2cc1OC.Cl [GI261590] | 0% | 86% | 7% | 0% | 16% | 27% | 4% | 9% | 0% | 0% | 0% | 32% | 0% | 0% | 3% | 100% | 0% | 0% | 0% | 11% |
| Clc1ccc(-c2cc(-c3c[nH]nc3-c3ccccn3)ccn2)cc1 [GW681251] | 0% | 37% | 0% | 0% | 0% | 12% | 0% | 2% | 0% | 6% | 0% | 6% | 13% | 0% | 21% | 0% | 0% | 0% | 44% | 0% |
| CSc1nn2c(=O)cc(N3CCOCC3)nc2n1Cc1cccc(Cl)c1Cl [GSK2347225] | 0% | 20% | 7% | 0% | 15% | 0% | 46% | 17% | 0% | 11% | 8% | 18% | 15% | 0% | 0% | 10% | 0% | 0% | 9% | 0% |
| Clc1cc(Nc2ncnc3cc[nH]c23)ccc1OCc1ccccn1 | 0% | 27% | 23% | 31% | 0% | 0% | 6% | 9% | 11% | 3% | 1% | 0% | 28% | 10% | 0% | 26% | 20% | 2% | 28% | 29% |
| Cl.Cl.c1ccc(-c2cc3ccncc3cc2OC2CCNCC2)cc1 [GSK1122999] | 31% | 17% | 9% | 1% | 94.6% | 91.6% | 33% | 11% | 39% | 27% | 8% | 22% | 21% | 9% | 55% | 0% | 6% | 0% | 30% | 7% |
| CC(=O)Nc1n[nH]c2ncc(-c3ccccc3)cc12 [SB-548492] | 8% | 0% | 24% | 33% | 3% | 1% | 22% | 9% | 17% | 3% | 0% | 1% | 100% | 20% | 0% | 41% | 0% | 36% | 12% | 50% |
| O=C(c1ccc(-c2cc(-c3c[nH]nc3-c3ccccn3)ccn2)cc1)N1CCCC1 [GW792479] | 1% | 9% | 5% | 0% | 0% | 0% | 0% | 13% | 0% | 0% | 11% | 4% | 0% | 14% | 39% | 0% | 12% | 0% | 19% | 7% |
| Nc1nc(-c2cccnc2)c(-c2ccnc3ccccc23)s1 [GW684083] | 0% | 10% | 0% | 2% | 44% | 32% | 25% | 0% | 0% | 26% | 0% | 11% | 22% | 3% | 27% | 8% | 0% | 0% | 79% | 18% |
| CC(C)N1CCC(n2cnc(-c3ccc(F)cc3)c2-c2ccnc(N)n2)CC1 [SB-223132] | 4% | 48% | 0% | 0% | 1% | 0% | 0% | 14% | 0% | 7% | 0% | 0% | 56% | 3% | 29% | 12% | 4% | 0% | 66% | 0% |
| CN1c2ccc(-c3ccc(C(=O)NCCO)cc3)cc2-c2[nH]ncc2S1(=O)=O | 1% | 13% | 0% | 27% | 0% | 41% | 8% | 25% | 49% | 0% | 14% | 0% | 26% | 12% | 41% | 0% | 35% | 3% | 27% | 33% |
